Bioassay records: PubChem BioAssay, National Center for Advancing Translational Sciences (NCATS)
SW480 rerep: induces DNA re-replication in SW480 colon adenocarcinoma cells; SW480 DNA re-replication, Hoechst DNA content imaging, 48 h; Potency, µM (doses to about 46.1 µM), without a hit: top-dose re-replication activation, usual class: activators; hit rate 1.8% among 340,000; AID 624297; also: % of control where 0% means no effect; nearly all actives have a fitted effect of over 55% in size
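DNA re-replication was detected as more nuclei of elevated Hoechst intensity after 48 hr exposure to compound (23 nL pinned per well of 250 cells).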
RORgamma inh: ROR gamma (mouse) transcription inhibition. AID 2551. hit rate 5.4% among 310,000. P51450. Potency, µM (highest dose often 53.6 µM), for inactives: at the top dose activity change, negative = inhibition, actives largely listed as inhibitors. Drosophila S2 Gal4-RORgamma UAS-luciferase reporter, 20 h; also: % is scaled to controls: 0 for no effect and ±100 for the full control effect; nearly all actives have a fitted effect of over 60% in size
Target sequence (P51450 whole entry, looked up, the tested form may be a part): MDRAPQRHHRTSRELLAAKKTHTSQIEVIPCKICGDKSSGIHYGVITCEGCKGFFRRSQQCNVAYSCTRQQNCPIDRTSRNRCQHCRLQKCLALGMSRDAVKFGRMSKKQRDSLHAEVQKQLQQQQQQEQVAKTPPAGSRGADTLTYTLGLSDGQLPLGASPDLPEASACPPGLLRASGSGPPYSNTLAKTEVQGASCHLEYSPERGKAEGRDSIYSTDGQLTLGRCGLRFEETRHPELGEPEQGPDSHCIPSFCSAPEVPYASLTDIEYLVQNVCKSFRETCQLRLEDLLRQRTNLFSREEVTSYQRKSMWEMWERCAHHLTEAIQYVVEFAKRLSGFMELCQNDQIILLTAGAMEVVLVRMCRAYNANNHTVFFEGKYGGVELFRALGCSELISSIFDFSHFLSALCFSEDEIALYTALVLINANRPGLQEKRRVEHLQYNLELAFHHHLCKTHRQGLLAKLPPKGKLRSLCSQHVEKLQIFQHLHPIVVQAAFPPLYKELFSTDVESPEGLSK
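ROR gamma transcriptional activity was tracked as Gal4-UAS luciferase output in stably transfected Drosophila Schneider cells, with compound added 1 hr before 700 uM copper sulfate induction and a 20 hr ambient-temperature incubation.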
MCF10A rerep: DNA re-replication induction in MCF 10a cells. hit rate 2.9% among 350,000. Potency, µM (doses to about 46.1 µM), for inactives: at the highest dose activity, positive = re-replication, most hits filed as activators. MCF 10A DNA re-replication, Hoechst nuclear intensity, 48 h; also: % of control where 0% means no effect; nearly all actives have a fitted effect of over 50% in size
VP16 counter: inhibits Gal4-VP16 luciferase reporter, ROR gamma counter-screen. Drosophila S2 Gal4-VP16 UAS-luciferase, luminescence, 20 h. Potency, µM (highest dose often 53.6 µM), for the others: at the top dose activity, negative = inhibition, actives largely listed as inhibitors. hit rate 3.5% among 310,000. AID 2546;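 also: Gal4-VP16 expression switched on by copper sulfate through the metallothionein promoter; % is scaled to controls: 0 for no effect and ±100 for the full control effect; nearly all actives have a fitted effect of over 50% in size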
ELG1 repair inh: ELG1-dependent DNA repair inhibition | HEK293T ELG1-luciferase reporter, luminescence, 16 h; DNA damage induced by 5-fluorouridine | Potency, µM (titrated, usually from 46.1 µM), inactives show top-dose activity change, negative = inhibition, hits mostly inhibitors | hit rate 2.3% among 330,000 | AID 504467; also: % is scaled to controls: 0 for no effect and ±100 for the full control effect; nearly all actives have a fitted effect of over 55% in size
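5-Fluorouridine DNA damage + compound/DMSO, 2,000 cells/well, 16 h, 37 °C/5% CO2. ONE-Glo, 30 min RT, luminescence. Readout = decrease in reporter signal.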
An asterisk follows results filed as active; u = inconclusive; x = no result given; [ ] = remark or other dose. A selection: hits, their analogues and other compounds. The true share with any hit is near 10%. Calls follow the shape of the dose curve; as a rule, active = well fitted curve in the direction sought with a large enough effect; inconclusive = small, poorly fitted or top-dose-only effect, or another doubt; inactive = no such curve, though single readings can be large; an effect the other way counts as inactive or inconclusive. Potency is read from the fitted curve at half-maximal effect.

SMILES	SW480 rerep	RORgamma inh	MCF10A rerep	VP16 counter	ELG1 repair inh
CN1CCN(C(=S)NC(=O)c2ccc(Br)cc2)CC1	-12%	0.89µM*	-1%	1.1µM*	u
c1ccc2c(c1)oc1c(NCCN3CCOCC3)ncnc12	1%	4%	-11%	5%	15%
CC(=O)c1ccc(N=Cc2c(O)n(-c3cc(Cl)ccc3N3CCOCC3)c(=O)c3ccccc23)cc1	-3%	-19%	1%	2%	7.3µM*
O=[N+]([O-])c1c(NCCCO)cc(Sc2nc3ccccc3s2)c2nonc12	u	16%	u	1%	-1%
Cc1cccc(Oc2ccccc2NC(=O)C2=COCCO2)c1	-9%	x	0%	x	-1%
COc1ccc(/C=N/N=C2/NC(=O)C(CC(=O)O)S2)cc1OS(=O)(=O)c1ccccc1 (centres undefined)	-4%	0%	-18%	1%	6%
O=C(C1=C[C@@H](C2CCCCC2)C[C@@H](OCc2ccc(CO)cc2)O1)N1CCN(Cc2ccccc2)CC1	-25%	u	u	13µM*	u
O=C1C=C(NCc2ccccc2)CCC1	-6%	-40%	-4%	15%	6%
COc1ccccc1C(=O)Nc1nc2ccccc2s1	-1%	0.63µM*	17%	1µM*	u
COc1cccc(/C=N/NC(=O)CCCc2ccc(OC)c(C)c2)c1	0%	19%	1%	-12%	-14%
COc1ccccc1-c1nc(=S)c(C(C)=O)c(C)[nH]1	-7%	5.6µM*	0%	u	2%
CC1=Nc2ccccc2/C1=C/c1c(N)n2c(S(=O)(=O)CC(C)C)nsc2nc1=O	2%	4%	15µM*	-1%	15%
COc1ccc(N2CCCC2)c(NC(=O)c2ccc([N+](=O)[O-])o2)c1	u	-25%	u	-14%	5%
CC(=O)Nc1ccc(C(=O)N/N=C/c2ccccc2OCc2ccccc2)cc1	u	34%	u	-5%	u
O=C(NN=C1c2ccccc2-c2ccccc21)c1ccccc1Br	3%	7.1µM*	28%	10µM*	u
CCCCc1c(O)c2cccc3c2n(c1=O)CCC3	-20%	x	0%	x	x
COc1cccc(/C=N/NC(=O)C(=O)N/N=C/c2cccc(OC)c2O)c1O	6.5µM*	19%	3%	-7%	u
O=C(COc1cccnc1[N+](=O)[O-])N1N=C(c2ccc(Cl)cc2)CC1c1ccco1 (centres undefined)	4%	9%	-2%	-9%	u
Cc1cccc(OCCNC(=O)CCNS(=O)(=O)c2ccc3ccccc3c2)c1	-1%	x	14%	x	u
N#CC1=C(SCC(=O)c2ccc(Br)cc2)NC2=C(C(=O)CCC2)C1c1ccco1 (centres undefined)	13µM*	22%	7.9µM*	-9%	13µM*
Cc1ccsc1/C=C/C(=O)O	-2%	-1%	0%	3%	2%
Cc1cccc(C(=O)c2cnc3ccccc3c2-c2ccccc2)c1	7%	u	23µM*	10µM*	u
COc1ccccc1-c1cc(C(F)(F)F)nc(S(=O)(=O)CCCC(=O)N2CCCCC2C)n1 (centres undefined)	u	11µM*	4µM*	16µM*	u
N#CCSc1nc2ccc(N3CCCCC3)cc2c(=O)n1Cc1ccccc1	21µM*	3.5µM*	16µM*	u	2%
O=C(Cc1csc(Nc2nc(=S)[nH]c3ccccc23)n1)N1CCN(c2cccc(Cl)c2)CC1	13%	1µM*	u	5µM*	u
SMILES	SW480 rerep	RORgamma inh	MCF10A rerep	VP16 counter	ELG1 repair inh
Cc1nn(CC(=O)Nc2ccc(Cl)cc2Cl)c(=O)c2ccccc12	-3%	6%[1.91 µM]	9%	7%	-4%
CCCC(=O)NC(c1ccc(Cl)cc1)c1ccc2cccnc2c1O (centres undefined)	2.9µM*	2.2µM*	u	2.8µM*	u
Clc1ccc2nc(CSc3nnc(-c4c[nH]c5ccccc45)o3)cn2c1	-3%	x	8%	x	x
COc1ccc(/C=N/NC(=O)CSCC(=O)Nc2ccccc2)cc1	-15%	6%	3%	-16%	15%
Cn1ncc(C#N)c1NC(=O)C1CC(c2ccc(Cl)cc2)=NO1 (centres undefined)	-4%	8%	u	-4%	18%
Cc1cccc(-c2n[nH]c(=S)n2/N=C/c2ccc(C)s2)c1	-5%	11µM*	3%	5.6µM*	-1%
COC(=O)c1ccc(C(=O)Nc2nnc(-c3cccnc3)o2)cc1	x	2.5µM*	x	2.8µM*	5%
CNc1nc(C23CC4CC(CC(C4)C2)C3)cs1	13%	10µM*	u	-25%	-26%
CC(C)(C)C(=O)Nc1ccc(Cc2ccncc2)cc1	3%	x	0%	x	x
COc1ccc(-c2nc(-c3ccccc3)c(-c3cccs3)[nH]2)cc1OC	10%	16%	-8%	u	15µM*
Cc1cccc(C(=O)NC(=S)Nc2ccccc2C(F)(F)F)c1	x	4.5µM*	6%	5.6µM*	0%
CCCC(=O)NC(=S)Nc1ccccc1OC	8%	10µM*	-2%	u	x
CC(=O)c1cccc(CN2CCC(CO)(CCCc3ccccc3)CC2)c1	-3%	-2%	12%	6%	-5%
O=C(Oc1c(Cl)cc(Cl)c2cccnc12)c1cccs1	u	0.63µM*	6.5µM*	1µM*	u
Cc1ccc(-n2ncc3c(NCc4ccco4)ncnc32)cc1C	u	-10%	0%	0%	u
COc1cccc(NC(=O)N2CCCC2C(=O)NC2CCCC2)c1 (centres undefined)	-5%	-10%	19%	1%	9%
Cn1ncc2c(Nc3cccc(Cl)c3)nc(Nc3cccc(Cl)c3)nc21	u	0%	18µM*	u	u
COc1ccc(N2CCN(C(=O)c3c(-c4c(F)cccc4Cl)noc3C)CC2)cc1	11%	x	-1%	x	-9%
Cc1ccc(O)c(C(=O)c2cnc3c(c2)COc2ccccc2-3)c1	-20%[9.22 µM]	u	u	-25%	16µM*
NC1CONC1=O (centres undefined)	x	0%	x	9%	x
S=C1NC2(CCCCC2)NN1c1ccccc1	21%	u	15%	2%	u
CCCCc1ncc(CN2CCC(n3nccc3NC(=O)c3ccccc3OC)CC2)[nH]1	-11%	-8%	13%	-5%	14%
